Bioassay records as filed in PubChem.
In the library only some 12% were active in any assay of this set; here they are far more common.
BAZ2B block – BAZ2B (human) inhibition; AlphaScreen BAZ2B-H3K14Ac peptide displacement; Potency, µM (highest dose often 114 µM), for the others: at the top dose activity change, negative = inhibition, most hits filed as inhibitors; 4.4% of 360,000 active; AID 504333; also: % is scaled to controls: 0 for no effect and ±100 for the full control effect; nearly all actives have a fitted effect of over 60% in size
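Protein-peptide AlphaScreen: BAZ2B 50 nM, b-H3K14Ac 50 nM, 1x PBS pH 7.4 + 0.01% Tween-20. Preincubation 30 min RT; cpd 30 min RT (top 110 uM); beads 20 min RT, light-protected.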
JMJD2A Tudor – blocks the human JMJD2A Tudor domain. 4.4% of 390,000 active. Potency, µM (doses to about 114 µM), for the others: top-dose activity change, negative = inhibition, usual class: inhibitors. AlphaScreen JMJD2A-Tudor / H3K4me3 peptide binding. AID 504339; also: % is scaled to controls: 0 for no effect and ±100 for the full control effect; nearly all actives have a fitted effect of over 50% in size
PLK1 PBD block – PLK1 (human) polo-box domain binding inhibition. P53350. Potency, µM, for inactives: max response, negative = inhibition, hits mostly inhibitors. 2.8% of 360,000 active. Plk1 PBD binding of FITC phosphopeptide, fluorescence polarization; also: series mostly up to about 57 µM; % is scaled to controls: 0 for no effect and ±100 for the full control effect; nearly all actives have a fitted effect of over 65% in size
Sfp inh – blocks B. subtilis Sfp PPTase activity | 3.5% of 310,000 active | Biochemical Sfp PPTase activity, qHTS | AID 1490 | Potency, µM, for inactives: largest response in the series, negative = inhibition, hits mostly inhibitors;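 also: the enzyme is Sfp with the accession as filed and its product quenches rhodamine fluorescence; 0% = enzyme reaction without inhibitor and -100% = no enzyme wells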
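Reaction rates are the 30-min fluorescence difference (ex 525, em 598 nm) in wells containing 15 nM Sfp, 5 uM rhodamine-CoA and 12.5 uM BHQ-2-YbbR at pH 7.6 with 10 mM MgCl2.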
G9a block – inhibitors of human histone lysine methyltransferase G9a; G9a H3K9 monomethylation, AlphaScreen, 2 h; Potency, µM (series often up to 102 µM), for inactives: at the top dose activity, negative = inhibition, hits mostly inhibitors; Q96KQ7; 8.8% of 350,000 active; also: % is scaled to controls: 0 for no effect and ±100 for the full control effect; nearly all actives have a fitted effect of over 75% in size
Target sequence (Q96KQ7 913-1193 limits assumed): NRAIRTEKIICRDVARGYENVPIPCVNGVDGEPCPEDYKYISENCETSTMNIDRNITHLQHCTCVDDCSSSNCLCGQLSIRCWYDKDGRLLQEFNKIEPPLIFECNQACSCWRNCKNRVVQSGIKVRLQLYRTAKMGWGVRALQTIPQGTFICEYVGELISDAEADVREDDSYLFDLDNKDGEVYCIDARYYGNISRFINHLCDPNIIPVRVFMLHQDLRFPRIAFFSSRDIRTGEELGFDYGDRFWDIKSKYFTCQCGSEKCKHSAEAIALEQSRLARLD
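Enzyme 20 nM + cpd, 15 min RT; add b-H3K9 pep 500 nM / SAM 20 uM; 2 h RT; anti-H3K9me1 Ab 0.5 ug/mL + SA donor / anti-rabbit acceptor beads 20 ug/mL each, 10 min; AlphaScreen read.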
HP1b binding inh – HP1-beta chromodomain-methylated histone interaction inhibition. AlphaScreen HP1-beta / biotin-H3K9me3 peptide binding. Potency, µM (highest dose often 114 µM), for inactives: at the top dose activity change, negative = inhibition, usual class: inhibitors. 0.56% of 390,000 active. AID 540317; also: nearly all actives have a fitted effect of over 70% in size
Target sequence (P83916 whole entry, looked up): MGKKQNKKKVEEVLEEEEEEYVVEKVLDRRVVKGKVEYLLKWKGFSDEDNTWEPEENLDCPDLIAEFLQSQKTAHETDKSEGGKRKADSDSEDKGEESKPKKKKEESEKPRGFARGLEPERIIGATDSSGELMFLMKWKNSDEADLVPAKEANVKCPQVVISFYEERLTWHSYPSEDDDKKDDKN
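HP1-beta protein (50 nM final) preincubated 30 min at room temperature with biotinylated H3(1-18)K9me3 peptide (50 nM) in PBS pH 7.4, 0.01% Tween-20, then compound added for 30 min. AlphaScreen streptavidin donor/nickel chelate acceptor beads (10 ug/mL final), 30 min dark, luminescence read.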
TbPYK confirm – confirmation of Trypanosoma brucei pyruvate kinase inhibitors; shares compounds with PLK1 PBD block; recombinant TbPYK, Kinase-Glo ATP luminescence; Potency, µM (doses to about 76.9 µM), inactives show at the highest dose activity change, negative = inhibition, actives largely listed as inhibitors; 67% of 890 active; also: % is scaled to controls: 0 for no effect and ±100 for the full control effect; nearly all actives have a fitted effect of over 70% in size
TbPYK orthogonal – orthogonal confirmation of Trypanosoma brucei pyruvate kinase inhibitors; shares compounds with PLK1 PBD block; Potency, µM (highest dose often 76.9 µM), inactives show top-dose activity change, negative = inhibition, hits mostly inhibitors; AID 720584; 62% of 890 active; recombinant TbPYK, ADP-Glo luminescence, 60 min; also: % is scaled to controls: 0 for no effect and ±100 for the full control effect; nearly all actives have a fitted effect of over 75% in size
The depositor's hits bear a star; u = inconclusive; x = no result given; ! = repeats disagree; [ ] = dose if it differs, or a comment. Calls follow the shape of the dose curve; as a rule, active = well fitted curve in the direction sought with a large enough effect; inconclusive = small, poorly fitted or top-dose-only effect, or another doubt; inactive = no such curve, though single readings can be large; an effect the other way counts as inactive or inconclusive. Potency is read from the fitted curve at half-maximal effect.

SMILES	BAZ2B block	JMJD2A Tudor	PLK1 PBD block	Sfp inh	G9a block	HP1b binding inh	TbPYK confirm	TbPYK orthogonal
COc1ccc(C(=O)NCCS(=O)(=O)NCCc2ccccc2)cc1	15%	-8%	-10%	x	6%[0.501 µM]	7%	x	x
COc1ccccc1Cc1c(-c2ccco2)nc2c(C)cc(Br)cn12	x	x	12µM*	x	x	x	-14%	-26%
CC1(C)CCC2(C(=O)O)CC[C@]3(C)C(=CCC4[C@]5(C)CCC(O)C(C)(C)C5C(O)C[C@]43C)C2C1 (stereo partly specified)	x	x	x	3%	-12%[2.33 µM]	x	x	x
CN1OC[C@@H]2CN(C(=S)NCCc3ccccc3)[C@H](c3ccccc3Br)C[C@@H]21	x	x	-8%	x	x	x	x	x
c1coc(-c2nc3ccccc3nc2-c2ccco2)c1	71µM*	u	u	14µM*	8.9µM*	5%	14µM*	18µM*
CN(Cc1ccco1)c1ccnc(-c2cccc(NS(C)(=O)=O)c2)n1	x	x	x	3%	x	x	x	x
Cc1ccc(-c2nc(N)s[n+]2-c2ccccc2)cc1	51%	28µM*	3.8µM*	u	5µM*	u	2.2µM*	6.3µM*
Cc1cccc(NC2=C(NC(=O)c3ccccc3)C(=O)c3ccccc3C2=O)c1	28µM*	25µM*	u	20µM*	3.2µM*	50µM*	14µM*	11µM*
O=C(Cn1nnc(-c2ccccc2)n1)NNC(=O)c1ccc(Br)cc1	-21%	-14%[11.4 µM]	-17%	10%	16%	3%	x	x
CCC[n+]1c(C)sc2c(OC)ccc(OC)c21	5%	16µM*	0%	4µM*	25µM*	40%	2.8µM*	7.9µM*
Nc1nc2ccc(S(=O)(=O)N3CCCCC3)cc2s1	-1%	-10%	0.34µM*	10µM*	6.3µM*	7%	13µM*	11µM*
O=c1c2sc3ccccc3c2[nH]c(=S)n1CCN1CCOCC1	-21%	u	-12%	45µM*	3.5µM*	21%	4µM*	5.6µM*
CCOc1cc(/C=N/n2cnnc2)ccc1OCC(=O)Nc1ccccc1OC	2%	-14%	-7%	7%	-6%[12.7 µM]	26%	x	x
O=C1S/C(=C/c2ccc(N3CCOCC3)o2)C(=O)N1Cc1c(F)cccc1Cl	4%	-30%	43%	4.5µM*	1.8µM*	39%	u	40µM*
COc1ccc(N2C(=O)C3C4C=CC(c5ccccc5)(C3C2=O)C2C(=O)N(c3ccc(OC)cc3)C(=O)C42)cc1 (stereo unspecified)	-18%	-18%	-8%	11%	u	38%	x	x
Cn1cccc1C(=O)N1CCC2(CCCN(c3ncccn3)C2)CC1	x	x	x	11%	1%[12.7 µM]	x	x	x
COCC(C)n1c(COc2ccccc2F)nnc1SCC(=O)Nc1oc(C)c2c(C)n[nH]c(=O)c12 (stereo unspecified)	-18%	-12%	-20%	x	10µM*	43%	20µM*	18µM*
O=C(NNc1c(Cl)cncc1Cl)c1sccc1Cl	1%	0%	0%	4%	u	22%	x	x
Cc1cc(/C=C2\NC(=O)NC2=O)c(C)n1-c1ccc(N2CCOCC2)cc1	-33%	u	-6%	0%	x	-36%	x	x
CCOC(=O)c1c(C)oc2nc(C)nc(NCc3ccccc3Cl)c12	0%[57.1 µM]	20%	x	x	-5%[59 µM]	52%	x	x
[O-][N+]1=C(c2cccs2)CN(O)C1	u	-14%	-8%	17%	15%	22%	x	x
Cc1ccccc1NC(=O)c1sc2nc(N3CCOCC3)c3c(c2c1N)CCCC3	14%	2%	u	u	-1%[0.0925 µM]	30%	u	4µM*
CCOC(=O)c1sc2nc(OCCN3CCOCC3)cc(C)c2c1N	x	x	-3%	x	x	x	x	x
CCN(CC)c1ccc(N=C2C(=O)Nc3ccccc32)cc1	11µM*	16µM*	-27%	u	6.3µM*	u	u	-4%
CC1(C)OC(=O)C(=Cc2ccc(-c3ccc(S(N)(=O)=O)cc3)o2)C(=O)O1	-19%	-8%	1.3µM*	56µM*	35µM*	-14%	13µM*	16µM*
SMILES	BAZ2B block	JMJD2A Tudor	PLK1 PBD block	Sfp inh	G9a block	HP1b binding inh	TbPYK confirm	TbPYK orthogonal
CCN(CC)C(=O)CSC1=C(C#N)C(c2cccs2)C=C(C)N1 (stereo unspecified)	16%	56µM*	u	50µM*	10µM*	17%	14µM*	14µM*
Cc1cc(C)cc(C(=O)NC(CC(N)=O)c2ccc(NC3CCCCCCC3)c([N+](=O)[O-])c2)c1 (stereo unspecified)	-34%	-22%	11%	6%	u	29%	x	x
CC(=O)NC1=NC(=O)/C(=C/c2cn(C(C)=O)nc2-c2ccccc2)S1	-28%	22µM*	9.5µM*	28µM*	8.9µM*	u	u	u
CCC1Oc2ccc(C)cc2N(CC(=O)N(Cc2ccc(C)o2)C2CCCC2)C1=O (stereo unspecified)	4%	-32%	u	18µM*	u	4%	16µM*	16µM*
COc1cc2ccc(=O)oc2c(O)c1O	x	6.3µM*	-4%	40µM*!	x	0%	28µM*	35µM*
O=c1ccc2nc3ccccc3sc-2c1	x	x	21µM*	x	x	x	13µM*	u
CCN1CCC(N2CCN(c3ccc(Cl)cc3)CC2)CC1	-5%	-4%	-6%	14%	2%[59 µM]	19%	x	x
O=C(Cn1c(=O)oc2cc(S(=O)(=O)N3CCCC3)ccc21)Nc1ccc(F)cc1F	2%	-16%	x	x	5%[59 µM]	16%	x	x
CCCN(C)C[C@H]1Oc2cc(C#Cc3ccc(F)cc3)ccc2S(=O)(=O)N([C@H](C)CO)C[C@@H]1C	x	x	-15%	x	x	x	x	x
CC[n+]1ccc(/C=C/c2ccc(N(C)C)cc2)c2ccccc21	10µM*	22µM*	2%	u	x	18µM*	22µM*	0%
COc1ccc(Cc2c(-c3ccco3)nc3ccc(Br)cn23)c(C)c1	x	x	24µM*	x	x	x	u	u
COc1cc(/C=C2/C(=O)c3cccc([N+](=O)[O-])c3C2=O)c(Br)cc1O	20µM*	18µM*	1.5µM*	20µM*	10µM*	25µM*	25µM*	-17%
COc1cc(N2C(=O)C=CC2=O)ccc1N1C(=O)C=CC1=O	x	4.5µM*	2.4µM*	x	x	u	1.1µM*	1.8µM*
CN1C(=CC=C2C=C(I)C(=O)C(I)=C2)C(C)(C)c2ccccc21	u	u	55%	89µM*	x	u	u	6%
